Drawing on PubChem BioAssay (EPA / NIEHS), this text covers outcome and AC50 for 17 compounds.

The structures appear in SMILES notation. Inconclusive results are not listed. The source made the active and inactive calls. The calls were made as follows, unless noted: active = hit-call score of the fitted dose curve at least 0.9, where 1 is the maximum; inactive = score below 0.9.

The nature of test [1]: IUF_NPC2c_oligodendrocyte_migration_120hr: Leibniz Research Institute for Environmental Medicine (IUF) 120-hour Neural Progenitor Cell Migration Assay for Oligodendrocyte Migration (NPC2c) (AID 2284297).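 Also: O4-positive oligodendrocyte migration distance divided by radial glia migration distance.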 The essentials:
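Human fetal cortex-derived neural progenitor spheres (0.3 mm) were plated on poly-D-lysine/laminin in N2 differentiation medium and exposed to 7 concentrations for 120 h, with half-medium renewal at day 3. Oligodendrocyte migration distance was normalized to radial glia migration, relative to DMSO.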

The nature of test [2]: IUF_NPC2a_radial_glia_migration_120hr: Leibniz Research Institute for Environmental Medicine (IUF) 120-hour Neural Progenitor Cell Migration Assay for Radial Glia Migration (NPC2a) (AID 2284298). The essentials: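 Single 0.3 mm primary human fetal-cortex (GW 16-19) NPC spheres were plated on poly-D-lysine/laminin in N2 differentiation medium and exposed from day 0 for 120 h, half-medium refreshed day 3. Migration distance came from Hoechst nuclei-density imaging, relative to DMSO.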

Test [3] is described as follows: IUF_NPC2a_radial_glia_migration_72hr: Leibniz Research Institute for Environmental Medicine (IUF) 72-hour Neural Progenitor Cell Migration Assay for Radial Glia Migration (NPC2a) (AID 2284299). In a few lines: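 Readout: mean of four manual brightfield measurements of radial glia migration distance (um) at 72 h. hNPC spheres (0.3 mm) exposed to 7 compound concentrations plus solvent control on PDL/laminin, 37C, 5% CO2; activity fitted relative to DMSO.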

Test [4] can be described thus: IUF_NPC3_neuronal_differentiation_120hr: Leibniz Research Institute for Environmental Medicine (IUF) 120-hour Neuronal Differentiation Assay (NPC3) (AID 2284301). In a few lines: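 Value is percent TUBB3-positive neurons among Hoechst-stained nuclei in the migration area, scored by trained CNN after 120 h differentiation. Primary hNPC spheres on poly-D-lysine/laminin, N2 medium, continuous dosing from day 0, half-refeed day 3; DMSO reference.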

Test [5] is described as follows: IUF_NPC5_oligodendrocyte_differentiation_120hr: Leibniz Research Institute for Environmental Medicine (IUF) 120-hour Oligodendrocyte Differentiation Assay (NPC5) (AID 2284304; active = hit-call score of the fitted dose curve at least 0.9, where 1 is the maximum;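 also: primary human fetal neural progenitor spheres plated to migrate and differentiate; share of O4-positive cells among Hoechst nuclei found by CNN image analysis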). In a few lines:
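Primary human fetal (GW 16-19) neural progenitor spheres (0.3 mm) plated on poly-D-lysine/laminin in N2 differentiation medium, exposed from day 0 for 120 h with half-medium refresh at day 3; O4-positive cells as percent of Hoechst nuclei, CNN-identified, versus DMSO.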

Read-out in test [6]: Plasminogen activator inhibitor-1 (PAI1), SERPINE1 (gene 5054)
The test can be described thus: BSK_MyoF_PAI1: BioMAP Diversity Plus: MyoF Assay for Plasminogen activator inhibitor-1 (PAI1) Biomarker Activity (AID 2284256). The settings on record: primary human lung fibroblasts. The essentials:
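ELISA read-out of PAI-1 from primary human lung fibroblast cultures 24 h after dosing; gain-of-signal fit versus DMSO control.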

Read-out in test [7]: Interleukin-8 (IL8), CXCL8 (gene 3576)
The test is described as follows: BSK_MyoF_IL8: BioMAP Diversity Plus: MyoF Assay for Interleukin-8 (IL8) Biomarker Activity (AID 2284261). The conditions noted are these: primary human lung fibroblasts. The essentials:
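ELISA read-out of IL-8 from primary human lung fibroblasts, 24 h post-dose; positive-direction curve fitting relative to DMSO vehicle baseline.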

Read-out in a further test: Decorin, DCN (gene 1634)
The test is described as follows: BSK_MyoF_Decorin: BioMAP Diversity Plus: MyoF Assay for Decorin Biomarker Activity (AID 2284265). The settings on record: primary human lung fibroblasts. On the procedure: BSK_MyoF is a cell-based, multiplexed-readout assay that uses lung fibroblasts, […], with measurements taken at 24 hours after chemical dosing in a microplate: 96-well plate.BSK_MyoF_Decorin is an assay component measured in the BSK_MyoF assay. It measures Decorin antibody related to regulation of gene expression using ELISA technology.Data from the assay component BSK_MyoF_Decorin was analyzed at the endpoint, BSK_MyoF_Decorin, in the positive analysis fitting direction relative to DMSO as the negative control and baseline of activity. Using a type of binding reporter, gain or loss-of-signal activity can be used to understand protein changes. […]
The levels of cell surface (or secreted, indicated by the prefix "s") biomarker endpoints were measured by ELISA. Overt cytotoxicity to cells in confluent adherent cultures (all systems other than the BT system) was assessed by measuring total protein levels using sulforhodamine B (SRB) staining in parallel cultures at the time of biomarker measurements, indicated as SRB endpoints. For proliferation assays for adherent cell types, individual cell types are cultured at sub-confluence and relative cell numbers quantified by SRB staining at time points optimized for each system (48 h: 3C and CASM3C systems; 72 h: BT and HDF3CGF systems; 96 h: SAg system). […] Plates were read after 6 h.

Test [8] in a line: BSK_MyoF_SRB: Viability Assessment in the BioMAP Diversity Plus: MyoF Assay (AID 2284267).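 Also: total protein by SRB absorbance in parallel cultures as cytotoxicity measure; cells assessed 24 h after compound addition.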 The conditions noted are these: primary human lung fibroblasts. The essentials: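 Lung fibroblast cultures, 24 h post-dose; fix 10% TCA, stain 0.1% SRB, read 560 nm. Signal = total protein as cytotoxicity measure; fitted relative to DMSO negative control.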
Read-out in test [9]: TIMP metallopeptidase inhibitor 1 (TIMP1), TIMP1 (gene 7076)
The test is described as follows: BSK_MyoF_TIMP1: BioMAP Diversity Plus: MyoF Assay for TIMP metallopeptidase inhibitor 1 (TIMP1) Biomarker Activity (AID 2284269). The settings on record: primary human lung fibroblasts. In a few lines: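 ELISA quantified TIMP-1 levels after 24 h dosing of primary human lung fibroblasts, with DMSO as baseline. Parallel SRB total protein staining (0.1% SRB after TCA fixation, 560 nm) flagged overt cytotoxicity.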

`N#CN=C1SCCN1Cc1ccc(Cl)nc1`: the compound was called inactive in [1], in test [2], in [3], in [4] and in test [5].
Consider `CO/N=C(/C1=NOCCO1)c1ccccc1Oc1ncnc(Oc2ccccc2Cl)c1F`, for which the result in [1], in test [2], in [3], in [4] and in [5] was inactive.
Take `CC(C)(C)C(=O)C(Oc1ccc(Cl)cc1)n1cncn1` (configuration not stated): the outcome in [1], in test [2], in [3], in test [4] and in test [5] was inactive.
Consider `COC(=O)N(C(=O)N1CO[C@@]2(C(=O)OC)Cc3cc(Cl)ccc3C2=N1)c1ccc(OC(F)(F)F)cc1`, for which the outcome in [1], in test [2], in test [3] and in [4] was inactive. In [5], the AC50 was 1.99 µM (active).
Consider `CCNC(=O)NC(=O)C(C#N)=NOC`, for which the call in [1], in test [2], in [3] and in [5] was inactive. In addition, the AC50 in test [4] was 318 nM (active).
As for `Cc1c(COC(=O)[C@@H]2[C@H](/C=C(\Cl)C(F)(F)F)C2(C)C)cccc1-c1ccccc1`, the result in [1], in test [2], in test [3] and in test [4] was inactive. For the same compound, in test [5], the AC50 was 1.25 µM (active).
Regarding `CS(=O)(=O)c1ccc(C(=O)C2C(=O)CCCC2=O)c([N+](=O)[O-])c1`, the call in [1], in test [2], in [3] and in [4] was inactive.
As to `C=C(C)CN(CC)c1c([N+](=O)[O-])cc(C(F)(F)F)cc1[N+](=O)[O-]`, the compound was classed as inactive in test [1], in test [2], in test [3], in [4] and in test [5].
In the case of `CS(=O)(=O)c1cc(C(F)(F)F)ccc1C(=O)c1cnoc1C1CC1`, the compound was classed as inactive in [1], in [2], in [3], in test [4] and in test [5].
Regarding `CN/C(=N\[N+](=O)[O-])NCc1cnc(Cl)s1`, the compound was classed as inactive in test [1], in test [2], in test [3], in test [4] and in [5].
For the compound `COP(=S)(OC)SCn1nnc2ccccc2c1=O`, the result in [1], in test [3], in test [4] and in test [5] was inactive. Further, the half-maximal activity concentration (AC50) in test [2] is 13.7 µM (active).
Take `COCC(C)N(C(=O)CCl)c1c(C)csc1C` (configuration not stated): the AC50 in test [6] was 20 µM (active); in [7] it was 10.3 µM (active). Further, the outcome with Decorin, DCN (gene 1634) is “inactive”; in test [8], “inactive”; in test [9], “inactive”.
On to `CCSC(=O)N1CCCCCC1`, for which the compound was called inactive in test [1], in test [2], in [4] and in [5]. For the same compound, the AC50 in [3] is 8.49 µM (active).
On to `CCOP(=O)(OCC)Oc1nc(Cl)c(Cl)cc1Cl`, for which the compound was classed as inactive in [1], in test [2], in test [3] and in test [4].
Turning to `O=C(Nc1ccccc1-c1ccc(Cl)cc1)c1cccnc1Cl`, the call in test [1], in test [2], in test [3], in test [4] and in test [5] was inactive.
In the case of `CC1(C)C(C=C(Cl)Cl)C1C(=O)OC(C#N)c1cccc(Oc2ccccc2)c1` (configuration not stated), the call in test [1], in test [2], in test [3], in test [4] and in test [5] was inactive.
For `CNC(=O)Oc1cccc2ccccc12`, the result in test [1], in [2], in test [3] and in [4] was inactive.
